Among the test systems are SK-MEL-2 melanoma; EKVX NSCLC; SN12C renal; UO-31 renal; TK-10 renal; ACHN renal; CAKI-1 renal; A498 renal; CCRF-CEM leukemia; MOLT-4 leukemia; RPMI-8226 leukemia; OVCAR-8 ovarian; OVCAR-5 ovarian; OVCAR-4 ovarian; SK-OV-3 ovarian; IGROV1 ovarian; OVCAR-3 ovarian; HS 578T breast; NCI/ADR-RES ovarian.
Common to all, as to test: NCI-60 one-dose screen, 48 h (100 = growth as untreated, 0 = no growth, -100 = all killed)
Holding throughout (conditions): 10 µM unless noted

The panel holds about 83,000 compounds, 20% with a hit somewhere; the sample as a whole holds those more often.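 Step 1: grow cells in 96-well plates. Step 2: add test compound at a single concentration. Step 3: incubate 48 h. Step 4: record percent growth.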 Unmarked numbers belong to inactive results. Active and inactive are the calls of the source. How the source made its calls: active means growth percent below 10; inactive means the rest.

Our source for the growth values is PubChem BioAssay (NCI).

For the compound `Cc1ccc(C(=NN=C(N)N)c2ccc(C)cc2)cc1`, the growth in the assay on SK-MEL-2 melanoma was -4.66% (active); in the assay on EKVX NSCLC, 52.4%; in the assay on SN12C renal it was 22.6%; with UO-31 renal, 21%; with TK-10 renal, 12.9%; in the assay with ACHN renal, 23.8%. Further, the growth in the assay with CAKI-1 renal was 27.1%; in the assay on A498 renal, 17.1%; in the assay on CCRF-CEM leukemia it was 14.7%; with MOLT-4 leukemia, 5.74% (active); with RPMI-8226 leukemia, 1.96% (active); in the assay with OVCAR-8 ovarian, 6.75% (active). For the same compound, the growth is 30.8% in the assay on OVCAR-5 ovarian; 31.2% in the assay with OVCAR-4 ovarian; -10.8% (active) with SK-OV-3 ovarian; 5.38% (active) in the assay on IGROV1 ovarian; -34.8% (active) in the assay with OVCAR-3 ovarian; 32.4% in the assay on HS 578T breast. Besides, in the assay with NCI/ADR-RES ovarian, the growth was 6.63% (active).

Consider `CCCCCCCCCCCCCCCCCC1=NCCN1CCOC1=C(Cl)C(=O)c2ccccc2C1=O`, for which the growth is 85.3% in the assay with SK-MEL-2 melanoma; 86.7% in the assay with EKVX NSCLC; 78.9% in the assay on SN12C renal; 42.6% with UO-31 renal; 78.9% in the assay with TK-10 renal; 30.2% with ACHN renal. In addition, the growth in the assay with CAKI-1 renal is 8.77% (active); in the assay on A498 renal it was 99.7%; with CCRF-CEM leukemia it was 57%; with MOLT-4 leukemia, 71.7%; with RPMI-8226 leukemia it was 33.1%; in the assay with OVCAR-8 ovarian it was 75%. The growth was 115% in the assay on OVCAR-5 ovarian; -5.67% (active) with OVCAR-4 ovarian; 99.9% with SK-OV-3 ovarian; 67% in the assay with IGROV1 ovarian; 23.4% with OVCAR-3 ovarian; 90.1% in the assay on HS 578T breast. The growth in the assay with NCI/ADR-RES ovarian is 81.7%.

`CN(C)CCNc1nc2ccccc2c2c1c1c(n2Cc2ccccc2)-c2ccccc2C1=O`: the growth with SK-MEL-2 melanoma is -74.6% (active); in the assay on EKVX NSCLC, -87.8% (active); with SN12C renal, -89.1% (active); in the assay on UO-31 renal it was -77.8% (active); in the assay on TK-10 renal, -80% (active); with ACHN renal it was -98.4% (active). Moreover, the growth in the assay with CAKI-1 renal is -80.1% (active); in the assay with A498 renal it was -96.4% (active); with CCRF-CEM leukemia, -60.6% (active); with MOLT-4 leukemia it was -84.3% (active); in the assay on RPMI-8226 leukemia it was -72.7% (active); in the assay with OVCAR-8 ovarian, -53% (active). Besides, the growth with OVCAR-5 ovarian is -74.7% (active); in the assay on OVCAR-4 ovarian, -93.6% (active); with SK-OV-3 ovarian, -92.5% (active); in the assay on IGROV1 ovarian, -72.9% (active); in the assay with OVCAR-3 ovarian, -79.2% (active); in the assay with HS 578T breast, -90.4% (active). In addition, the growth with NCI/ADR-RES ovarian is -72.6% (active).

As for `O=C(CCCCCCSc1nc(-c2ccccc2)cc(-c2ccc(Cl)cc2)n1)NO`, the growth is 81.3% with SK-MEL-2 melanoma; 44.5% in the assay with EKVX NSCLC; 20.7% in the assay on SN12C renal; -2.31% (active) with UO-31 renal; 21.1% in the assay on TK-10 renal; 4.89% (active) in the assay with ACHN renal. For the same compound, the growth in the assay on CAKI-1 renal is -7.71% (active); in the assay with A498 renal, 24.2%; in the assay on CCRF-CEM leukemia, 0.872% (active); in the assay on MOLT-4 leukemia, 1.04% (active); with RPMI-8226 leukemia it was 15.7%; with OVCAR-8 ovarian, 8.67% (active). The growth in the assay with OVCAR-5 ovarian was 21.6%; in the assay with OVCAR-4 ovarian, 41.3%; with SK-OV-3 ovarian it was 0.785% (active); in the assay with IGROV1 ovarian, -19.6% (active); in the assay with OVCAR-3 ovarian, 25.2%; in the assay on HS 578T breast it was 45.7%. Further, the growth with NCI/ADR-RES ovarian is -25.5% (active).

Regarding `O=C(CSc1nccc(Nc2ccc(S(=O)(=O)Nc3nccs3)cc2)n1)c1ccc(F)cc1`, the growth is 105% in the assay with SK-MEL-2 melanoma; 97.5% in the assay on EKVX NSCLC; 110% with SN12C renal; 75.8% in the assay on UO-31 renal; 110% with TK-10 renal; 103% with ACHN renal. For the same compound, the growth in the assay on CAKI-1 renal is 96.4%; with A498 renal, 109%; with CCRF-CEM leukemia, 108%; with MOLT-4 leukemia it was 115%; with RPMI-8226 leukemia, 108%; in the assay with OVCAR-8 ovarian it was 98.1%. Besides, the growth in the assay on OVCAR-5 ovarian is 106%; in the assay with OVCAR-4 ovarian, 99.2%; in the assay on SK-OV-3 ovarian, 97.6%; with IGROV1 ovarian, 106%; in the assay with OVCAR-3 ovarian, 111%; in the assay on HS 578T breast it was 97.9%. For the same compound, the growth in the assay with NCI/ADR-RES ovarian is 101%.

On to `CN(c1ccccc1)c1ccc2c(c1)OCCC21CC1Nc1cnccc1C(=O)O` (configuration not stated), for which the growth is 97.5% in the assay with SK-MEL-2 melanoma; 93.1% in the assay with EKVX NSCLC; 82.9% in the assay with SN12C renal; 87.4% with UO-31 renal; 79.5% in the assay with TK-10 renal; 66.7% with ACHN renal. Further, the growth in the assay with CAKI-1 renal is 76.3%; in the assay with A498 renal, 59.7%; with CCRF-CEM leukemia, 47.2%; with MOLT-4 leukemia, 45.8%; in the assay with RPMI-8226 leukemia, 82.6%; with OVCAR-8 ovarian it was 54.9%. Also, the growth is 96.2% with OVCAR-5 ovarian; 75.3% in the assay on OVCAR-4 ovarian; 69.1% in the assay on SK-OV-3 ovarian; 75.1% in the assay with IGROV1 ovarian; 77.1% in the assay with OVCAR-3 ovarian; 80.8% with HS 578T breast. The growth in the assay on NCI/ADR-RES ovarian is 73.8%.

With `COc1cc(C(=O)c2cc(C)c3[nH]c4ccc(Cl)cc4c3c2C)cc(OC)c1OC`, the growth is 57.6% with SK-MEL-2 melanoma; 50.2% in the assay with EKVX NSCLC; 17.5% in the assay with SN12C renal; 24.6% with UO-31 renal; 87.5% in the assay with TK-10 renal; 24.2% with ACHN renal. Besides, the growth was 21% in the assay on CAKI-1 renal; -9.44% (active) in the assay on A498 renal; 17.2% in the assay with CCRF-CEM leukemia; 20.7% in the assay with MOLT-4 leukemia; 22.4% in the assay with RPMI-8226 leukemia; 28.5% in the assay on OVCAR-8 ovarian. Moreover, the growth in the assay on OVCAR-5 ovarian was 42.3%; in the assay on OVCAR-4 ovarian, 56.4%; with SK-OV-3 ovarian, 45.7%; in the assay with IGROV1 ovarian, 9.24% (active); in the assay on OVCAR-3 ovarian, -35.7% (active); with HS 578T breast, 43.5%. In addition, the growth in the assay on NCI/ADR-RES ovarian was 0.863% (active).

Regarding `COc1ccc(CNC(=O)C(O)C(Cc2ccccc2)NC(=O)c2[nH]c3ccccc3c(=O)c2C)cc1OC` (configuration not stated), the growth was 99.5% in the assay on SK-MEL-2 melanoma; 99% in the assay on EKVX NSCLC; 103% with SN12C renal; 98.7% with UO-31 renal; 93.6% with TK-10 renal; 108% with ACHN renal. In addition, the growth in the assay with CAKI-1 renal was 99.6%; in the assay on A498 renal it was 113%; with CCRF-CEM leukemia it was 108%; in the assay with MOLT-4 leukemia, 99.8%; with RPMI-8226 leukemia it was 111%; in the assay on OVCAR-8 ovarian, 103%. For the same compound, the growth in the assay with OVCAR-5 ovarian is 98.1%; in the assay with OVCAR-4 ovarian, 111%; in the assay with SK-OV-3 ovarian it was 103%; with IGROV1 ovarian it was 112%; in the assay with OVCAR-3 ovarian it was 111%; in the assay with HS 578T breast, 97.4%. For the same compound, the growth in the assay with NCI/ADR-RES ovarian was 107%.
